Screens from PubChem.
14-3-3 Bad inh: disrupts binding of bovine 14-3-3 zeta to phospho-Bad peptide | 220,000 tested, 0.71% active | TR-FRET 14-3-3zeta/Dy647-pBad peptide displacement, 1 h | inhibition, % at 21.7 µM;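 active means inhibition above about 70%, limit read from the data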;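 further: 0% = full 14-3-3 plus peptide FRET controls and 100% = background without 14-3-3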
Target sequence (P63103 whole entry, looked up): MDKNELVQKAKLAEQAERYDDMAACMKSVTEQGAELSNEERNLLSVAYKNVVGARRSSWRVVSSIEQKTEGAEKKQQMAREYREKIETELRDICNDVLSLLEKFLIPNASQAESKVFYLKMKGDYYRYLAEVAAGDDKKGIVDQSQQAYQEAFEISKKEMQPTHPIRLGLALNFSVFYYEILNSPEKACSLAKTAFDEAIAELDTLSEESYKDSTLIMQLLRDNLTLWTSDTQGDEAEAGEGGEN
p47phox inh: p47phox (human) inhibition; P14598; p47phox/p22phox peptide binding, fluorescence polarization, 2 h; inhibition, % at 24.7 µM; 220,000 tested, 0.53% active;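 further: 0% = p47phox with labelled peptide and 100% = labelled peptide alone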
UBC9 SUMO inh: blocks human SUMOylation mediated by UBC9 | AID 2006 | HTRF SUMOylation assay, SAE1/SAE2 + UBC9, in vitro | 290,000 tested, 0.36% active | inhibition, % at 35 µM | P63279; in the data active means inhibition above about 50%, passing the limit was not always enough
Target sequence (P63279 whole entry, looked up): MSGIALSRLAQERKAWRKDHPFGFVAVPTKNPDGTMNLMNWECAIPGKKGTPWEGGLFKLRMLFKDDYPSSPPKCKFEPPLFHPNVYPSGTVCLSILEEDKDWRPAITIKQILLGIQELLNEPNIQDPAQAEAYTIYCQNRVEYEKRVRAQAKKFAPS
eIF4E-4G inh: blocks eIF4E binding to eIF4G; P63073+Q04637; TR-FRET eIF4E-eIF4GI(517-606) binding, 2 h; inhibition, % at 21.7 µM; 220,000 tested, 0.37% active; AID 782;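 further: 0% = full FRET control wells and 100% = background wells lacking eIF4GI fragment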
* hit, by the source's call; [ ] = dose if it differs, or a comment. The list is not random: actives were taken first. Their share in the collection is about 1.3%.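 How the source made its calls, unless noted: active means inhibition above about 30% (limit read from the data); inactive means the rest.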

CCCCN(C)C(=O)c1cc2cc3ccc(OC)cc3nc2s1 was read as 14-3-3 Bad inh 84*[fluorescence artefact?], p47phox inh -4, UBC9 SUMO inh 17 and eIF4E-4G inh 1.
For O=C(Nc1c2ccccc2nc2ccccc12)C(Cl)(Cl)Cl the results were 14-3-3 Bad inh 80*[fluorescence artefact?], p47phox inh 17, UBC9 SUMO inh -7 and eIF4E-4G inh -4.
O=C(c1cnc2sccn2c1=O)N1CCN(c2ccccc2Cl)CC1 was read as 14-3-3 Bad inh -2, p47phox inh 0, UBC9 SUMO inh 21 and eIF4E-4G inh 98*.
`COc1ccccc1NC(=O)c1ccc(NC(=O)c2cc3c(s2)CCC3)cc1` gave 14-3-3 Bad inh 79*[fluorescence artefact?], p47phox inh -15, UBC9 SUMO inh 5 and eIF4E-4G inh 41*.
COC1=CC(=O)C[C@@H](C)[C@]12Oc1c(Cl)c(OC)cc(OC)c1C2=O was read as UBC9 SUMO inh 15.
For O=S(=O)(c1ccc(Br)s1)N1CCN(c2ncccn2)CC1 the results were 14-3-3 Bad inh -8, p47phox inh -11, UBC9 SUMO inh 2 and eIF4E-4G inh 0.
Screening CN1CCN(C2=CC(=O)OC23CCCCC3)CC1 returned 14-3-3 Bad inh -7, p47phox inh -2, UBC9 SUMO inh 6 and eIF4E-4G inh 84*.
`CCOC(=O)Nc1ccc(C)cc1C` gave 14-3-3 Bad inh 4, p47phox inh 117*, UBC9 SUMO inh -1 and eIF4E-4G inh 8.
Screening Cn1c(C(=O)NCC2CCCO2)cc2c(=O)n3ccccc3nc21 (configuration not stated) returned 14-3-3 Bad inh 19, p47phox inh -6, UBC9 SUMO inh 53* and eIF4E-4G inh 0.
Screening O=c1ccc2cc3c4c(c2o1)CCCN4CCC3 returned 14-3-3 Bad inh 8, p47phox inh -11, UBC9 SUMO inh 27 and eIF4E-4G inh 9.
O=C(O)c1ccc2ncsc2c1 was read as 14-3-3 Bad inh 82*, p47phox inh -17, UBC9 SUMO inh 39 and eIF4E-4G inh 23.
Cc1cc(CNC(=S)Nc2ccc(Br)cc2Cl)nn1C was read as 14-3-3 Bad inh -10, p47phox inh -22, UBC9 SUMO inh 15 and eIF4E-4G inh -2.
`CC(C)n1cnc2cc(NCc3ccccc3O)ccc21` gave 14-3-3 Bad inh 6, p47phox inh -8, UBC9 SUMO inh 9 and eIF4E-4G inh 5.
CCOC(=O)C1=C(C)NC(=O)C1CC(=O)Nc1ccccc1 (configuration not stated) was read as 14-3-3 Bad inh -7, p47phox inh -10, UBC9 SUMO inh -10 and eIF4E-4G inh 4.
`CC#CCN(CC#CC)S(=O)(=O)c1ccc(S(=O)(=O)N2CCOCC2)cc1` gave p47phox inh 194* and UBC9 SUMO inh 27.
COc1ccc(Cl)cc1C(=O)C1CCCN(Cc2cnc(N3CCOCC3)s2)C1 (configuration not stated) was read as 14-3-3 Bad inh 3, p47phox inh 47*, UBC9 SUMO inh -2 and eIF4E-4G inh 4.
For COc1ccc(Cc2nc3ccc(C(=O)NCCc4ccncc4)cc3o2)cc1OC the results were UBC9 SUMO inh 4.
For O=C(Oc1ccc(OC(=O)c2ccco2)c(S(=O)(=O)c2ccc(Cl)cc2)c1)c1ccco1 the results were 14-3-3 Bad inh -1, p47phox inh -2, UBC9 SUMO inh -17 and eIF4E-4G inh -5.
`O=C(Nc1ccc(O)c(-c2nc3ccccc3s2)c1)c1cccs1` gave 14-3-3 Bad inh -20, p47phox inh -15, UBC9 SUMO inh 17 and eIF4E-4G inh 24.
`CN(C)c1c(F)cc(C(=O)NCc2ccccc2)cc1F` gave 14-3-3 Bad inh -4, p47phox inh -13, UBC9 SUMO inh 14 and eIF4E-4G inh 2.
For COc1ccc(OC)c(CNc2ccc(F)c(Cl)c2)c1 the results were 14-3-3 Bad inh 79*, p47phox inh -22, UBC9 SUMO inh 8 and eIF4E-4G inh 15.
O=C(Nc1nc(-c2ccco2)c(-c2ccco2)s1)C1CCC1 was read as 14-3-3 Bad inh 5, p47phox inh -18, UBC9 SUMO inh 61* and eIF4E-4G inh 1.
`COc1ccc(-n2nc(C(=O)Nc3nc4ccc(OC)cc4s3)c3ccccc3c2=O)cc1` gave 14-3-3 Bad inh 48, p47phox inh 38*, UBC9 SUMO inh 2 and eIF4E-4G inh -6.
`N#Cc1c(N2CCN(c3ccc(F)cc3)CC2)nc(N)c2c(N)nc3c(c12)CC(=O)N3C1CC1` gave 14-3-3 Bad inh -19, p47phox inh 0, UBC9 SUMO inh 94 and eIF4E-4G inh 5.
